From ChEMBL document CHEMBL3988442, “University of Dundee, Small-Polar-MMV Screening Library” (2021)
The whole screen tested about 48,000 compounds, of which about 13,000 (27%) showed an effect of 50% or more. The list shows a part of the results.

tested on: Wolbachia pipientis; assay: Anti-Wolbachia Cell-Based Screen; assay type: functional; parameters: scale not given: in the data most compounds retested in dose-response had high values; details: 5 µM

Compound	Percent Effect [%]
Cc1n[nH]c(C)c1CC(=O)N1CCN(C)C2(CCNC(=O)CC2)C1 (stereo not drawn)	2.016
O=C(O)C(F)(F)F.O=C(O)C(F)(F)F.c1cnc(N2CCO[C@H]3CN(CC4CC4)C[C@H]32)nc1	92.7
O=C(O)C(F)(F)F.O=C(O)C(F)(F)F.c1cnc(N2CC[C@@H]3CN(Cc4ccncc4)CCO[C@@H]3C2)nc1	-13.84
CNC(=O)C1CCC2(CCNCC2)C1.O=C(O)C(F)(F)F (stereo not drawn)	1.559
CNC(=O)CN1CCOCC2(CCCN(Cc3cccnc3)C2)C1.O=C(O)C(F)(F)F.O=C(O)C(F)(F)F.O=C(O)C(F)(F)F (stereo not drawn)	-4.883
CNC(=O)[C@H]1C[C@@H]2CN(C(=O)c3ccncc3F)C[C@@H]2N1C	2.311
CN1CCC2(Cc3ccccc3NC2=O)C1 (stereo not drawn)	-15.76
CCS(=O)(=O)NC[C@]12COC[C@H]1CN(Cc1ccncc1)C2.O=C(O)C(F)(F)F.O=C(O)C(F)(F)F	-4.372
O=C1Nc2ccccc2CC12CCN(CCO)C2 (stereo not drawn)	-5.884
CN(Cc1ccco1)[C@@H]1CN(Cc2cccnc2)[C@@H]2CCCO[C@H]12.O=C(O)C(F)(F)F.O=C(O)C(F)(F)F.O=C(O)C(F)(F)F	8.312
COCCN1CCC2(C1)CN(c1ncccn1)C2.O=C(O)C(F)(F)F	-10.62
CCC(O)CN1CCN(C(=O)Cc2nc(-c3ccco3)oc2C)CC1 (stereo not drawn)	-5.833
Cc1cccc(CN2CCN3C(=O)NC[C@H]3C2)n1	-6.805
CCCN1CCN(C(=O)c2cccc(C)n2)[C@H]2CS(=O)(=O)C[C@H]21	-6.939
CC(Cc1ccccn1)N(C)Cc1ccc2c(c1)CCO2 (stereo not drawn)	27.39
CCN(CCN1CCCCCC1)C(=O)COc1cccnc1	-15.49
COc1ccc2c(ccn2CCN)c1	-4.94
CN(C)CCN1CCO[C@H]2CN(Cc3ccccn3)C[C@H]21.O=C(O)C(F)(F)F.O=C(O)C(F)(F)F.O=C(O)C(F)(F)F.O=C(O)C(F)(F)F	10.34
C[C@@H]1CN(C2CCOCC2)C[C@]12CCN(c1cccnc1)C2=O.O=C(O)C(F)(F)F.O=C(O)C(F)(F)F	17.85
Cc1cc(C(F)(F)F)nc(N2CCN3CCCC3C2)n1 (stereo not drawn)	105

Compound	Percent Effect [%]
COc1ccc(CC(=O)N2CCN(Cc3ccco3)C[C@H]2C)cc1OC	147.8
CN(C)C(=O)N1CCC2(C1)CN(c1cccnc1)C(=O)CN2C (stereo not drawn)	109.4
Fc1ccccc1CN1C[C@@H]2OCCN(c3ncccn3)[C@@H]2C1	1.64
O=C(O)C(F)(F)F.O=C(O)C(F)(F)F.c1ccc(O[C@@H]2CN(Cc3nccs3)[C@@H]3CCCO[C@@H]32)nc1	-2.827
Cc1ccc2c(c1)C1(CCNCC1)CC2NCCO.Cl.Cl (stereo not drawn)	90.17
CCCn1cc(C(=O)NCC(=O)NC2CC2)c(C)n1	8.869
Cc1ccc(N2C[C@@H]3CN(Cc4csc(C)n4)CCO[C@@H]3C2)nn1.O=C(O)C(F)(F)F.O=C(O)C(F)(F)F	2.819
Fc1cnc(N2CCO[C@H]3CN(CC4CCCCC4)C[C@H]32)nc1.O=C(O)C(F)(F)F	110
COc1ccccc1CC(C)N(C)CCS(C)(=O)=O (stereo not drawn)	-4.195
COc1ccc(CCNCc2ccco2)cc1OC	-22.25
CC(C)NC(=O)N1CCOC2(CCNCC2)C1	-2.285
O=C(O)C(F)(F)F.O=C(O)C(F)(F)F.c1cc(CO[C@H]2CC[C@H]3[C@H]2OCCN3Cc2nccs2)ccn1	124.9
Fc1cnc(N2CCO[C@H]3CN(CC4CCCC4)C[C@H]32)nc1.O=C(O)C(F)(F)F	-2.844
CN(C)C(=O)CN1CC=C(c2cnn(Cc3ccccc3)c2)CC1	99.64
Cc1nc(CC(=O)N2CCN(C)CC2c2ccccc2)cs1 (stereo not drawn)	-2.978
CC(C)CCN1C[C@@H]2OCCN(c3ncc(F)cn3)[C@@H]2C1.O=C(O)C(F)(F)F	92
O=C(O)C(F)(F)F.O=C(O)C(F)(F)F.O=C(O)C(F)(F)F.c1cc(CN2CCO[C@H]3[C@H](OCCN4CCCC4)CC[C@@H]32)ccn1	104.9
O=C(O)C(F)(F)F.c1cnc(NC[C@@H]2CCC[C@@H]3CN(Cc4csnn4)C[C@@H]32)nc1	17.75
O=C(O)C(F)(F)F.O=C(O)C(F)(F)F.O=C(O)C(F)(F)F.c1cc(CN2CCN3C[C@H](Oc4cncnc4)C[C@H]3C2)ccn1	106.9
Cc1nc[nH]c1CN1C[C@@H]2OCCN(c3ncccn3)[C@@H]2C1.O=C(O)C(F)(F)F	-20.21

Compound	Percent Effect [%]
Cl.NC1(c2nc(C(F)(F)F)cc(=O)[nH]2)CCCC1	-15.07
OC[C@@H]1[C@H]2CN(c3ccccn3)CCN2C[C@H]1c1ccccc1	110.4
Cc1ccc(N2CC[C@@H]3CN(Cc4cccc(C)n4)C[C@@H]3C2)nn1.O=C(O)C(F)(F)F	-3.12
Cc1ccc(N2CC[C@@H]3CN(Cc4cc[nH]n4)C[C@@H]3C2)nn1.O=C(O)C(F)(F)F	-9.951
Cc1nc(N2C[C@H]3CNC[C@H]3C2)c2sccc2n1	3.045
O=C(O)C(F)(F)F.c1cc(CN2CC[C@@H]3CN(c4cnccn4)C[C@@H]3C2)ccn1	126.3
CCN(CCc1ccccc1)Cn1nc(C)c2c(C)onc2c1=O	9.974
CN(C)[C@@H]1CN(C(=O)COc2cccc(F)c2)C[C@H]1O	81.08
O=C(CC1CC1)N[C@@H]1CN(Cc2cccnc2)C[C@@H]2CCCO[C@@H]21.O=C(O)C(F)(F)F.O=C(O)C(F)(F)F	-3.357
Fc1cccnc1N1CCOCC2(CCCNC2)C1 (stereo not drawn)	-2.668
Cc1nc(CN2C[C@@H]3OCCN(c4ncc(F)cn4)[C@@H]3C2)cs1	-23.28
CNC(=O)CN1CCO[C@H]2CN(CC3CC3)C[C@H]21.O=C(O)C(F)(F)F.O=C(O)C(F)(F)F	7.624
Cc1noc(C)c1CN1CCO[C@H]2CNC[C@H]21.Cl.Cl	-6.613
c1ccc(-c2cc(CN3C[C@H]4CC[C@H]3C4)on2)cc1	0.1259
CC(C)(C)n1cc(C(=O)O)c(-c2ccc(F)cc2F)n1	0.2477
COc1ncccc1CN1CCC2(CC1)COCCN2C.O=C(O)C(F)(F)F.O=C(O)C(F)(F)F	-5.344
O=C(Cc1ccccn1)N1C[C@H]2CN(Cc3ccccn3)C[C@H]2C1	97.89
O=C(O)C(F)(F)F.O=C(O)C(F)(F)F.c1cnc(N2CCO[C@H]3CN(CC4CCOCC4)C[C@H]32)nc1	110.6
